According to PubChem BioAssay (NCI):
This is part of a sample that, as a whole, favours compounds with a hit. Of some 79,000 tested, about 15% had one in any assay. No stated cut-off is given here; in the data, active means growth inhibition above about 70%; inactive means the rest.

Tests used:
[1] = NCI Yeast Anticancer Drug Screen. Data for the rad50 strain (AID 155);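 further: 0% = growth of vehicle-only cultures of the same strain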; details: S. cerevisiae rad50 strain growth inhibition; at 50.0 µM; hits give high values
Outline: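 DNA repair mutant yeast, compound exposure, growth read-out; inhibition is taken relative to vehicle.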

[2] = NCI Yeast Anticancer Drug Screen. Data for the mec2-1 strain (AID 157); details: S. cerevisiae mec2-1 strain, at 50.0 µM, hits give high values
Outline: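 Yeast mec2-1 mutant treated with compound. Readout: growth inhibition vs vehicle controls.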

[3] = NCI Yeast Anticancer Drug Screen. Data for the sgs1 mgt1 strain (AID 161);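 further: 0% = growth of cultures given vehicle only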; details: S. cerevisiae sgs1 mgt1 strain, at 50.0 µM, hits give high values
Outline: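 Test agents were incubated with a DNA-repair-mutant yeast strain. Growth was then read and compared against vehicle-treated controls.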

[4] = NCI Yeast Anticancer Drug Screen. Data for the cln2 rad14 strain (AID 165);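 further: 0% = growth equal to vehicle treated cultures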; details: S. cerevisiae cln2 rad14 strain, at 50.0 µM, hits give high values
Outline: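 cln2 rad14 yeast strain; compound exposure; growth inhibition read vs vehicle controls.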

[5] = NCI Yeast Anticancer Drug Screen. Data for the bub3 strain (AID 167); details: S. cerevisiae bub3 mutant strain, at 50.0 µM, hits give high values
Outline: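 In this screen, a yeast mutant lacking normal mitotic checkpoint function is challenged with compound. Relative growth versus vehicle gives the inhibition value.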

[6] = NCI Yeast Anticancer Drug Screen. Data for the mlh1 rad18 strain (AID 175); details: S. cerevisiae mlh1 rad18 strain growth inhibition; at 50.0 µM; hits give high values
Outline: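 Yeast w/ defined DNA-repair lesions; compound exposure; growth vs vehicle controls → % inhibition.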

Measured: growth inhibition

Cc1ccc(NC(=O)CNc2ccc3c(c2)Cc2ccccc2-3)cc1
inactive: [1] -1.05% | [2] 14.6% | [3] 24.9% | [4] -37.5% | [5] 34.5% | [6] 27.2%

COc1ccc(/C=N/n2cnc3c(c2=O)S/C(=C2/SC(=S)N(c4ccc(C)cc4)C2=O)N3c2ccccc2)cc1
inactive: [1] -29.5% | [2] -57.2% | [3] -12.8% | [4] -75% | [5] -25.9% | [6] -11.9%

O=C1C(=O)c2ccccc2C(O)=C1c1ccccc1
inactive: [1] 28.6% | [2] 22.8% | [3] 47.2% | [4] 7.75% | [5] 5.6% | [6] 51%

Cc1cc(C)c(C(CC(=O)O)C(CC(=O)O)c2c(C)cc(C)cc2C)c(C)c1 (centres undefined)
inactive: [1] -0.25% | [2] 1.5% | [3] -16.6% | [4] -21.4% | [5] -6.85% | [6] 32.4%

CN(C)Cc1cc(C(=O)/C=C/c2ccc(Cl)cc2)cc(CN(C)C)c1O
inactive: [1] -27.6% | [2] -22.1% | [3] -20.9% | [4] -44.2% | [5] 1.2% | [6] -18.1%

CCOC(=O)c1c(Nc2ccccc2O)oc2ccccc12
inactive: [1] -0.4% | [2] 3.1% | [3] 6.95% | [4] 17.6% | [5] 6.45% | [6] 11.9%

COC(=O)/C(C#N)=C/c1ccco1
inactive: [1] -34% | [2] 6.65% | [3] -14.2% | [4] 2.5% | [5] -2.05% | [6] -21.6%

COc1cc(C(C)O)c[n+](CCC2CNc3ccccc32)c1 (centres undefined)
inactive: [1] -4.65% | [2] -2.2% | [3] 5.8% | [4] 18.6% | [5] 6.45% | [6] -21.1%

Fc1ccc(N=C2c3ccccc3-c3ccccc32)cc1
inactive: [1] 6.35% | [2] -1.9% | [3] -0.25% | [4] 5.3% | [5] 1.65% | [6] 1.15%

COC(=O)c1ccc(CS(=O)(=O)c2ccccc2)cc1
inactive: [1] 2% | [2] -6.3% | [3] 4.6% | [4] 7.1% | [5] 14.7% | [6] -11.5%

N#C/C=C\c1ccc(F)cc1
inactive: [1] 27.1% | [2] 9.7% | [3] 17.1% | [4] 3.35% | [5] 10.8% | [6] 12.2%

CC(=O)CC(=O)ON(C)C(C)=O
inactive: [1] -8.85% | [2] 19.2% | [3] -15.8% | [4] 8.45% | [5] -14.3% | [6] -11.6%

COc1ccccc1NC(=O)C(C#N)=C(SC)SC
inactive: [1] 2.05% | [2] -14.2% | [3] 0.1% | [4] 18.6% | [5] -22.4% | [6] -13.7%

COc1ccc(NC(=O)c2oc3cc(O)ccc3c(=O)c2C)c([N+](=O)[O-])c1
inactive: [1] 0.65% | [2] -1.8% | [3] 11.5% | [4] 11.9% | [5] -15.2% | [6] 2.2%

COC(=O)c1cc(-c2cccnc2)[nH]c(=O)c1C#N
inactive: [1] -5.4% | [2] -36.6% | [3] -39.9% | [4] -15.7% | [5] -9.7% | [6] -14.2%

Cc1nc2cc(C)c(C)cc2[nH]1
inactive: [1] -7.55% | [2] -1% | [3] 3.75% | [4] -9.15% | [5] 8.9% | [6] 5.8%

C/C(CC(=O)Nc1cccc([N+](=O)[O-])c1)=N\NC(=O)C[n+]1ccccc1
inactive: [1] 15.5% | [2] -16.9% | [3] -0.65% | [4] 19.1% | [5] 0.5% | [6] -3.35%

CCCCCCCCCCNC(=O)C(OC(C)=O)C(OC(C)=O)C(OC(C)=O)C(COC(C)=O)OC(C)=O (centres undefined)
inactive: [1] 29.4% | [2] 12.6% | [3] 19.3% | [4] 32.1% | [5] 10.2% | [6] 40.4%

Cc1ccnc(=O)[nH]1
inactive: [1] -2.45% | [2] -0.2% | [3] 11.8% | [4] 8.45% | [5] 1.75% | [6] 29.9%

O=C(Nc1ccc(F)cc1)C(=O)C(C(=O)c1ccccc1F)C1OC(=O)c2ccccc21 (centres undefined)
inactive: [1] 2.8% | [2] -0.05% | [3] -10.6% | [4] 1.55% | [5] -0.35% | [6] 2.25%

O=C(Nc1cc(Cl)ccc1Cl)c1ccc(Cl)cc1
inactive: [1] -1.3% | [2] -14.5% | [3] 4.45% | [4] -44% | [5] -9.7% | [6] -12.7%

COC1CCC2(C)C3CCC4C(=CCC5C(C)(C)C(OC(C)=O)CCC45C)CC3(C)CCC2C1(C)C (centres undefined)
inactive: [1] 13.1% | [2] -19.4% | [3] -8.35% | [4] -20.8% | [5] 0.1% | [6] 0.2%

COc1cc2ccccc2cc1CO
inactive: [1] -4.15% | [2] -4.2% | [3] -3.8% | [4] -16.1% | [5] -22.8% | [6] -0.45%

CCCCSc1n[nH]c(C2CCC(=O)N2Cc2ccccc2)n1 (centres undefined)
inactive: [1] -14.8% | [2] -19.1% | [3] -0.8% | [4] -12.9% | [5] -3.5% | [6] -6%

Cc1c(N)cc2c(c1[N+](=O)[O-])C(C)(C)CC2(C)C
inactive: [1] 3.15% | [2] -14.1% | [3] 1.6% | [4] -5.2% | [5] 11.9% | [6] -0.85%

CCCC(C(=O)O)C(O)(CC(=O)O)C(=O)O (centres undefined)
inactive: [1] 18.6% | [2] -14.6% | [3] 11.4% | [4] -32.1% | [5] 7.85% | [6] -20.6%

CCCCNS(=O)(=O)c1cc(C(=O)O)cc(C(=O)O)c1
inactive: [1] 2.55% | [2] -7% | [3] 4.25% | [4] -33.9% | [5] 2.75% | [6] -1.7%

Cc1ccc[n+](CCCCCCCC[n+]2cccc(C)c2)c1
inactive: [1] 54.7% | [2] 2.7% | [3] 44.4% | [4] -2.25% | [5] 3.4% | [6] 33.2%

CN1c2ccccc2N(C)C2C1N(C)c1ccccc1N2C (centres undefined)
inactive: [1] -38.9% | [2] -28.4% | [3] -12.4% | [4] -1.8% | [5] -19.9% | [6] -36.1%

O=C1CC(c2ccccc2)S(=O)(=O)c2ccccc2N1 (centres undefined)
inactive: [1] -13.6% | [2] -8.5% | [3] 1.5% | [4] 10.2% | [5] 11.3% | [6] 1.45%

CC(C)NC(=O)Nc1ccccc1Cl
inactive: [1] -4.45% | [2] -8.9% | [3] 6.9% | [4] -28.8% | [5] -11.8% | [6] -0.7%

CC1CC[N+]2(C)CCCC12 (centres undefined)
inactive: [1] 1.1% | [2] -4.4% | [3] -5.3% | [4] -39.3% | [5] -23.9% | [6] -12.4%

Cc1cc2sc(C)[n+](CCCOS(=O)(=O)[O-])c2cc1C
inactive: [1] -22.6% | [2] -23.9% | [3] -40% | [4] 36.3% | [5] -0.95% | [6] -35.9%

NC(=O)c1csc(Nc2csc(N)n2)n1
inactive: [1] -6.05% | [2] -15.5% | [3] -6.35% | [4] -13.6% | [5] 18.8% | [6] -26.6%

CC(NC(=O)c1ccccc1)c1ccc[nH]1 (centres undefined)
inactive: [1] 8.75% | [2] -9.2% | [3] 0.05% | [4] -15.2% | [5] -25.6% | [6] -0.15%

O=C1C2Nc3ccccc3N=C2OC1c1ccc(Cl)c(Cl)c1 (centres undefined)
inactive: [1] 10.1% | [2] -5.35% | [3] 15.7% | [4] 7% | [5] -4.8% | [6] 24.6%

CC(=O)N1CCOCC1
inactive: [1] 23.1% | [2] 1.55% | [3] 11.1% | [4] -28.6% | [5] -1.8% | [6] 21.1%

c1cncc([O][Ge]([O]c2cccnc2)([O]c2cccnc2)[O]c2cccnc2)c1
inactive: [1] 8.6% | [2] 15.8% | [3] 31% | [4] 24.1% | [5] 3% | [6] 35.8%

O=C1c2ccccc2C(=O)N1OCc1csc(-c2ccccc2)n1
inactive: [1] 5.5% | [2] 6.25% | [3] -4.2% | [4] 5.25% | [5] 0.95% | [6] 27.4%
